# PubChem BioAssay AID1645882 (National Center for Advancing Translational Sciences (NCATS), 2021)
# Where “and” joins values, the source holds several entries; their conditions need not be identical. Equal entries are not always repeated. In all, about 16,000 compounds went through this assay and about 120 (0.75%) were called active. A call without a number means that no potency is given here. Not shown: some 4% with an inconclusive outcome. This is one part of a sample in which actives are shown more often than they occur. Calls come from the whole dose curve; as a rule, active = well fitted inhibition curve with a large enough effect; inconclusive = small, poorly fitted or top-dose-only effect; inactive = no such curve, though single readings can be large or run the other way. A structure can be active in one record and inactive in another.
# Molecular target: Rap guanine nucleotide exchange factor 3 (Homo sapiens) (UniProt O95398)
# Sequence (O95398 whole entry, looked up): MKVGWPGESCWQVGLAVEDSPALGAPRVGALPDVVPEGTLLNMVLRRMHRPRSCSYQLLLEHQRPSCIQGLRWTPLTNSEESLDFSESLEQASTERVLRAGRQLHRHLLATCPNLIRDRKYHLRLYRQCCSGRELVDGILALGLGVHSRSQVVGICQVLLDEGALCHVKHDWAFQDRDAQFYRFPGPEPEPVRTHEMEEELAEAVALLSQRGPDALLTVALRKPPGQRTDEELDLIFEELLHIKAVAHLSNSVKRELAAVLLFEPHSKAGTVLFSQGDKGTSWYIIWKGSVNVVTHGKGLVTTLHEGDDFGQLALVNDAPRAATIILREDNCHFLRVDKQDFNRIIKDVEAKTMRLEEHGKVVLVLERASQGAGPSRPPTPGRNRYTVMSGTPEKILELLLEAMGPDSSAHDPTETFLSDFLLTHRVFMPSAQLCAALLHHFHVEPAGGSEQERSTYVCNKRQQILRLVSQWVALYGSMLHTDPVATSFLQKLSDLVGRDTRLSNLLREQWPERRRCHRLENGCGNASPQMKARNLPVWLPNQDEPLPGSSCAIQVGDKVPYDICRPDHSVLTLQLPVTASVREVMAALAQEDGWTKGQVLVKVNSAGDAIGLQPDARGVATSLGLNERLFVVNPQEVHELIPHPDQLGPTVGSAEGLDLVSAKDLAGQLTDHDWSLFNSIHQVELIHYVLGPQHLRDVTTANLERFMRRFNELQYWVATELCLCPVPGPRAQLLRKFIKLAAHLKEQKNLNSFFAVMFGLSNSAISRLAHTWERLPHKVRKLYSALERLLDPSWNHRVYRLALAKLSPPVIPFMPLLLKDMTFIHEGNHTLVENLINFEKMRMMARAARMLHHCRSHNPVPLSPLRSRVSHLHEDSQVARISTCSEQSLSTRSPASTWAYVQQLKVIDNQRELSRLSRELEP
# Assay: Validation qHTS for antagonist of cAMP-regulated guanine nucleotide exchange factor 3 (EPAC1); note: nearly all actives have a fitted effect of over 75% in size
# Conditions: EPAC1 Rap1B-BODIPY-GDP exchange, fluorescence; series mostly up to 150 µM
# Method in brief: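 EPAC1 (100 nM) mixed with 250 nM RAP1B-BODIPY-GDP and 50 uM GDP; compounds in concentration series, 5 min at room temperature. Fluorescence (ex 480/em 540 nm) read every 5 min for 30 min; normalized to ATA control and DMSO.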
# Potency is the fitted concentration of half-maximal effect.
SMILES,Potency,"activity change, negative = inhibition"
CCC1CN(CC(=O)NC(C)c2c(C)nn(C)c2C)Cc2cc(OC)ccc2O1 (stereo unspecified),inactive,
CN1CCN(CCCN2c3ccccc3Sc3ccc(Cl)cc32)CC1,inactive and 112 µM (active),
C[C@@H]1[C@H](c2ccccc2)OCCS(=O)(=O)N1Cc1ccccc1Br,inactive,
COc1ccc(-c2coc3cc(O)cc(O)c3c2=O)cc1,inactive,
COc1cccc(Cn2c(=O)c(-c3ccc(F)c(F)c3)nc3cncnc32)c1,inactive,
COc1ccc2c(c1OC)C(=O)O[C@H]2C1c2c(cc3c(c2OC)OCO3)CCN1C (stereo partly specified),inactive,
N#C/C(=C\c1ccc(O)c(O)c1)C(=O)NCc1ccccc1,inactive,
CC1O[C@@H](O[C@@H]2C(O)C[C@H](O[C@@H]3C(O)C[C@@H](OC4CC[C@@]5(C)C6CC(O)[C@@]7(C)C(C8=CC(=O)OC8)CC[C@@]7(O)C6CC[C@@H]5C4)OC3C)OC2C)CC(O)[C@H]1O (stereo partly specified),inactive,
COc1cc(-c2ccc(N=Nc3ccc4c(S(=O)(=O)O)cc(S(=O)(=O)O)c(N)c4c3O)c(OC)c2)ccc1N=Nc1ccc2c(S(=O)(=O)O)cc(S(=O)(=O)O)c(N)c2c1O,31.6 µM (active),12.3% [at 27.4 µM] (inactive)
O=C(Nc1ccc(Cl)cc1)Nc1ccc(Cl)c(Cl)c1,inactive,
COc1ccc(CNc2nc(-c3ccccc3OC)nc3ccccc23)c(OC)c1,inactive,
N#Cc1cccc(NC(=O)N2CCC3(CC2)CCN(C(=O)c2cnccn2)CC3)c1,inactive,
O=c1c(-c2ccccc2)nc2cncnc2n1Cc1ccccc1,inactive,
CCCCC/C=C\C/C=C\C/C=C\C/C=C\CCCC(=O)O,70.8 µM (active) and inactive,
CCN1CCCC1CNC(=O)c1cnn(-c2ncc3c(n2)-c2ccc(OC)cc2CC3)c1C1CC1 (stereo unspecified),inactive,
CC(C)=CCc1c2c(c(O)c3c(=O)c(O)c(-c4ccccc4)oc13)C=CC(C)(C)O2,inactive,
Cc1cccc2[nH]cc(/C=C3/C=Nc4ccccc43)c12,inactive,
COCc1c(C(=O)NC2CCCCC2)cnn1-c1nccc(-c2cc(C)sc2C)n1,inactive,
COc1cc(OC)c(/C=C/c2ccc3ccccc3n2)c(OC)c1,inactive,
Oc1c(Cl)cc(Cl)c2cccnc12,inactive,
Cc1noc(C)c1-c1cc(N(C)C)ncn1,inactive,
O=C(O)c1cc2ccccc2c(Cc2c(O)c(C(=O)O)cc3ccccc23)c1O,50.1 µM (active),

SMILES,Potency,"activity change, negative = inhibition"
C[N+](C)(CCCCCC[N+](C)(C)CCCN1C(=O)c2ccccc2C1=O)CCCN1C(=O)c2ccccc2C1=O,inactive,
CC(=O)/C=C/c1ccc2c(c1)S(=O)(=O)N(C1CCCC1)[C@H]2CC(C)=O,56.2 µM (active),
Cc1cc(-c2ccc(N=Nc3ccc4c(S(=O)(=O)O)cc(S(=O)(=O)O)c(N)c4c3O)c(C)c2)ccc1N=Nc1ccc2c(S(=O)(=O)O)cc(S(=O)(=O)O)c(N)c2c1O,20 µM (active) and 50.1 µM (active) and 31.6 µM (active),
Cc1ncc2c(c1CNC(=O)c1ccc3c(c1)OCO3)CCN(C(=O)c1cccc(-n3cccn3)c1)C2,inactive,
Cc1ccc(C(=O)Nc2cccc(-c3nc(CNC(=O)c4ccc(F)cc4Cl)c(C)o3)c2)s1,inactive,
Cc1ccc(CN2C[C@H](Sc3ccccn3)C[C@H]2C(=O)Nc2ccc3sc(C)nc3c2)c(C)c1,inactive,
CC(=O)N[C@@H](Cc1c[nH]c2ccccc12)C(=O)O,inactive,
COc1cc(/C=C/C(=O)c2cccs2)cc(OC)c1OC,inactive,
O=C(Nc1ccc(S(=O)(=O)N2CCOCC2)cc1)c1cc(Cl)ccc1NS(=O)(=O)c1ccc(Cl)s1,112 µM (active),
CCCCc1oc2ccccc2c1C(=O)c1cc(I)c(OCCN(CC)CC)c(I)c1,inactive,
O=C[C@H](O)[C@@H](O)[C@H](O[C@H]1O[C@H](CO)[C@@H](O[C@H]2O[C@H](CO)[C@@H](O)[C@H](O)[C@H]2O)[C@H](O)[C@H]1O)[C@H](O)CO,inactive,
CN(C)c1ccc(/C=C/c2ccnc3ccc4ccccc4c23)cc1,100 µM (active),
O=C1CCC(=O)N1CO,inactive,
O=S(=O)(NCc1ccccc1)[C@@H]1CC2C=CC1C2 (stereo partly specified),inactive,
O=C1CC[C@@H](CN(Cc2cccnc2)C2CCN(c3ccc(NC(=O)c4cnccn4)cc3)CC2)N1,inactive,
Cc1cc(NC(=O)Nc2ccc(N(C)C)cc2)c2cc(F)cc(F)c2n1,inactive,
Cc1cnc(-n2ncc(C(=O)NCCN3CCOCC3)c2C2CC2)nc1-c1cccs1,inactive,
CN1CCN(CCCN2c3ccccc3Sc3ccccc32)CC1,inactive,
CC(=O)N1CCC2(CC1)CN(c1cccc(-c3ccccc3)c1)C2,inactive,
CC(N)C(=O)OC(C)(C)Cc1ccc(Cl)cc1 (stereo unspecified),inactive,
O=C1C=CC2=C3c4cc(O)c(O)cc4C[C@]3(O)COC2=C1,inactive,
CCC1CN(CCNC(=O)c2cc(C(C)C)nn2C)Cc2cc(OC)ccc2O1 (stereo unspecified),inactive,

SMILES,Potency,"activity change, negative = inhibition"
CCCCCCCCCCCCCCCCSCC(COC)COP(=O)([O-])OCC[N+](C)(C)C (stereo unspecified),inactive,
NCCC(=O)N[C@H](Cc1cnc[nH]1)C(=O)O,inactive,
COc1ccccc1CCn1c(=O)cnc2cncnc21,inactive,
CCC(=O)c1c(O)cc(O)cc1O,inactive,
N#C/C(=C\c1ccc(O)c(O)c1)C(=O)OCCc1cccs1,39.8 µM (active),
O=C1C=CC2=C3c4cc(O)c(O)cc4C[C@@]3(O)COC2=C1,inactive,
COc1cc(CN2CCOc3ccc(CN4CCC(O)(c5cccnc5)CC4)cc3C2)cc(OC)c1,inactive,
COc1ccc(CN2CCC(n3cc(C(=O)N4CCCC4)nn3)CC2)c(OC)c1C,inactive,
Nc1ncnc2c1nc(Cl)n2C1OC(CO)C(O)C1O (stereo unspecified),inactive,
CS(=O)(=O)OCCCNCCCOS(C)(=O)=O,inactive,
C/C1=C2N=C(/C=C3N=C(/C(C)=C4\[N-]C(C(CC(N)=O)C4(C)CCC(=O)NCC(C)OP(=O)([O-])OC4C(CO)OC(n5cnc6cc(C)c(C)cc65)C4O)C4(C)N=C1C(CCC(N)=O)C4(C)CC(N)=O)C(CCC(N)=O)C\3(C)C)C(CCC(N)=O)C/2(C)CC(N)=O.[CH3-].[Co+3] (stereo unspecified),50.1 µM (active),
Cc1ccc2c(c1)C(=O)[C@@]1(O)CCN(c3ccccc3)C1=N2,inactive,
CCCCC(CC)COC(=O)c1ccccc1O (stereo unspecified),inactive,
OCC1OC(n2cnc3c(=S)nc[nH]c32)C(O)C1O (stereo unspecified),inactive,
CCN1CCN(C(=O)c2sc3ncnc(NCC4CCCO4)c3c2C)CC1 (stereo unspecified),inactive,
Cc1ncc2c(c1CNC(=O)c1ccsc1)CCN(C(=O)c1c(F)cccc1Cl)C2,inactive,
CC(C)c1ccc(CN2CCC3(CCC(CNC(=O)c4ccn(C)n4)O3)CC2)cc1 (stereo unspecified),inactive,
Oc1cc(O)c2c(c1)O[C@H](c1ccc(O)c(O)c1)[C@H](O)C2,79.4 µM (active),
c1ccc2c(N3CCCCCC3)nc(CN3CCCCC3c3nccs3)nc2c1 (stereo unspecified),inactive,
Nc1ncnc2c1nc(Br)n2[C@H]1O[C@H]2COP(=O)(O)O[C@H]2[C@@H]1O,2.51 µM (active),
COc1cccc(Cn2c(=O)c(-c3cc(F)cc(F)c3)nc3cncnc32)c1,inactive,
Cc1cccc(CNC(=O)c2cnn(-c3nccc(-c4ccccc4F)n3)c2C)n1,inactive,

SMILES,Potency,"activity change, negative = inhibition"
Cc1ccc(C2(O)CCN(CCCC(=O)c3ccc(F)cc3)CC2)cc1,inactive,
Clc1ccc2ncnc(NCc3ccc4c(c3)OCO4)c2c1,inactive,
CC1CC[C@@]2(C(=O)O)CC[C@]3(C)C(=CCC4[C@@]5(C)CCC(O)C(C)(C)C5CC[C@@]43C)C2C1C (stereo partly specified),inactive,
CCCCCCCCCCCCN1[C@@H](CC(=O)OC)c2cc(C(F)(F)F)ccc2S1(=O)=O,inactive,
C[C@@H](NC(=O)/C(C#N)=C/c1ccc(O)c(O)c1)c1ccccc1,inactive,
CC(C)CCCC(C)C1CCC2C3CC=C4CC(=O)CC[C@@]4(C)C3CC[C@@]12C (stereo partly specified),inactive,
O=C(Cn1cccn1)N1CCOc2c(cc(-c3ncc(C(F)(F)F)cc3Cl)cc2OCC2CCCO2)C1 (stereo unspecified),inactive,
CC#CCC(C)[C@H](O)/C=C/[C@@H]1[C@H]2c3cccc(CCCC(=O)O)c3O[C@H]2C[C@H]1O (stereo partly specified),inactive,
COc1ccc(C(=O)NCC2Cc3cc(C)cc(-c4cc(C(C)=O)ccc4F)c3O2)c(OC)c1OC (stereo unspecified),inactive,
CCCCC(CC)COS(=O)(=O)O (stereo unspecified),inactive,
CN(Cc1cnc2ccccn12)C1CCN(c2cccc(NC(=O)c3cccnc3)c2)CC1,inactive,
CCOC(=O)Cc1cccc(-c2cc(CCCCCCc3ccc(O[C@H]4O[C@H](COC(C)=O)[C@@H](OC(C)=O)[C@H](OC(C)=O)[C@@H]4OC(C)=O)c(-c4cccc(CC(=O)OCC)c4)c3)ccc2O[C@H]2O[C@H](COC(C)=O)[C@@H](OC(C)=O)[C@H](OC(C)=O)[C@@H]2OC(C)=O)c1,inactive,
Nc1ncnc2c1nc(Br)n2C1OC2COP(=O)(O)O[C@@H]2C1O (stereo partly specified),0.708 µM (active),
C=CC(C)(C)c1[nH]c2ccccc2c1C1=C(O)C(=O)C(c2c[nH]c3c(CC=C(C)C)cccc23)=C(O)C1=O,56.2 µM (active),
O.O.O.O.O.O.O.O=S(=O)([O-])[O-].[Co+2],100 µM (active),
COc1ccc(OC)c(-c2ccnc(-n3ncc(C(=O)N(C)CCc4ccccn4)c3C)n2)c1,inactive,
N#C/C(=C\c1ccc(O)c(O)c1)C(=O)NCCCCc1ccccc1,100 µM (active),
Cc1c(C)c2c(c(C)c1O)CCC(C)(CCCC(C)CCCC(C)CCCC(C)C)O2 (stereo unspecified),inactive,
COc1ccccc1C1CN(CCNC(=O)c2cscn2)Cc2ccccc2O1 (stereo unspecified),inactive,
